TRPML1 agonist: agonists of human TRPML1 channel. Q9GZU1. TRPML1-expressing cells, Ca2+ dye fluorescence, FDSS. activation, % (no concentration beside the values). 410,000 tested, 0.12% active. AID 624414; in the data active = activation above about 50%; inconclusive = mostly about 30% to 49%; also: 0% is about no effect
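Tet-induced TRPML1-DL cells, 1,500 per well, cultured overnight, were loaded with a no-wash Ca2+ dye for 45–90 min. Calcium fluorescence was recorded on the FDSS for 110 s after compound addition, before the EC80 agonist (4 uM 54-4) was added.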
TRPV1 potentiator: enhances activation of the human vanilloid receptor TRPV1 | potentiation, % at 8.33 µM | TRPV1-expressing cells, Fluo-8 calcium influx, capsaicin EC20 potentiation | 320,000 tested, 0.02% active; in the data active = potentiation above about 80%; inconclusive = between about 30% and that limit; also: 0% is about no effect
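Fluo-8 calcium influx in TRPV1-expressing cells, kinetic read (ex 480/em 520 nm). Compound added and read 3 min for agonist activity, followed by capsaicin at EC20 final and 2 min further read for enhancement.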
TRHR agonist-1: activates the human TRH receptor. AID 493084. TRHR cells, calcium flux fluo-8, FDSS agonist mode. activation, % at 2 µM. P34981. 360,000 tested, 0.18% active; in the data active = activation above about 30%; also: 0% is about no effect
Target sequence (P34981 whole entry, looked up): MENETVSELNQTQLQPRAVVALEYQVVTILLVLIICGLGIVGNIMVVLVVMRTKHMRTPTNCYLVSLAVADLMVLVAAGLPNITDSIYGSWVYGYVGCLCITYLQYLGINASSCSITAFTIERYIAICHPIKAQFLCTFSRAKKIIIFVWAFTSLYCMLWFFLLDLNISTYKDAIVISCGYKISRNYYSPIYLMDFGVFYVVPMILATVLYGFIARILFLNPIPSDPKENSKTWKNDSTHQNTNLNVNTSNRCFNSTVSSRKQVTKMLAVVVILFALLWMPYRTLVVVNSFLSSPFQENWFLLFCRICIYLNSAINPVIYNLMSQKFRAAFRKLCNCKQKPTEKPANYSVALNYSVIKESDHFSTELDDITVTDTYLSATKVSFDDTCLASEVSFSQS
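Fluo-8-loaded TRHR cells; 10 s baseline, compound added, kinetic Ca2+ fluorescence read 1/s, agonist mode.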
TRPML1 blocker: inhibitors of human TRPML1 channel; Q9GZU1; TRPML1-inducible cells, Ca2+ dye fluorescence, FDSS; stronger effect = lower value; inhibition of EC80 agonist-evoked calcium signal; activity change, negative = inhibition, % (no concentration beside the values); 390,000 tested, 0.02% active; in the data active = activity change below about -50%; inconclusive = between about -30% and that limit;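 also: stimulus is agonist 54-4 at its EC80 concentration; % is scaled to controls: 0 for no effect and ±100 for the full control effect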
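TRPML1-DL cells, Tet-induced overnight (~16 h, 37 °C) at 1,500 cells/well, were loaded with Ca8 no-wash dye plus quencher for 45-90 min at room temperature. Compounds were pinned during FDSS kinetic reading; agonist 54-4 at EC80 (4 uM final) then added.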
TRHR enhancer-1: allosterically enhances the human TRH receptor. 360,000 tested, 0.66% active. P34981. enhancement, % at 2 µM. AID 493056. TRHR cells, fluo-8 calcium fluorescence, EC20 TRH enhancement; in the data active = enhancement above about 30%; also: 0% is about no effect
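Enhancer read-out: after compound pinning and an initial kinetic agonist-mode read, an EC20 of TRH (10 nM final) was injected and fluo-8 calcium signal (Ex 480/Em 530) followed at 1 s/cycle for 100 cycles in TRHR-expressing cells.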
TRPV1 ag: activates the human vanilloid receptor TRPV1; TRPV1-expressing cells, Fluo-8 calcium influx, agonist mode; activation, % at 8.33 µM; 320,000 tested, 0.19% active; in the data active = activation above about 80%; inconclusive = between about 30% and that limit; also: 0% is about no effect
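TRPV1-expressing cells were cultured overnight at 35.5C and loaded with Fluo-8 calcium dye for 40 to 90 min at room temperature. After a 10 s baseline, compound was added and calcium influx was read kinetically for 3 min (ex 480/em 520 nm).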
TRHR enhancer-2: confirmation of human TRH receptor allosteric enhancers | 970 tested, under 10 active | TRH receptor cell assay, enhancer confirmation qHTS | shares compounds with TRHR enhancer-1 | activity change, negative = inhibition, % at 46.1 µM;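 also: compound effect scored on response to added TRH at EC20 of 10 nM; 0% is about no effect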
TRHR agonist-2: confirmation of human TRH receptor agonists; shares compounds with TRHR enhancer-1; TRHR-expressing cells, agonist activation read-out; Potency, µM (highest dose often 46.1 µM), without a hit: top-dose activation, hits mostly activators; 970 tested, 8% active; also: potency is read from the fitted curve at half-maximal effect; 0% is about no effect; nearly all actives have a fitted effect of over 75% in size
* = called active by the depositor; ? = inconclusive; . = no result given. This is a sample that favours compounds with a hit; in the whole collection about 0.99% have one here. Unless noted, calls follow the shape of the dose curve; as a rule, active = well fitted curve in the direction sought with a large enough effect; inconclusive = small, poorly fitted or top-dose-only effect, or another doubt; inactive = no such curve, though single readings can be large; an effect the other way counts as inactive or inconclusive.

SMILES	TRPML1 agonist	TRPV1 potentiator	TRHR agonist-1	TRPML1 blocker	TRHR enhancer-1	TRPV1 ag	TRHR enhancer-2	TRHR agonist-2
COCCOC(=O)C1=C(C)N(c2ccccc2)C(=O)NC1c1cccc([N+](=O)[O-])c1 (configuration not stated)	0	3	-1	22	50*	-1	-19	0%
Cc1[nH]c2ccccc2c1C(=O)C(=O)NC1CC(=O)N(c2ccccc2)C1 (configuration not stated)	-1	.	0	-2	-3	.	.	.
CN(C)S(=O)(=O)c1ccc2c(c1)C(=O)c1cc(S(=O)(=O)N(C)C)ccc1CC2	.	4	0	.	-6	3	.	.
CC(C)CC(=O)NC(=S)N1CCCCCC1	1	?	0	30	42*	-2	?	0%
COc1ccc(C(=O)Oc2ccc(/C=N/NC(=O)c3ccccc3OC)cc2[N+](=O)[O-])cc1	0	6	0	3	51*	0	-3	2%
N#CCSc1nnc2sc3ccccc3n12	0	.	0	26	-3	.	.	.
Cc1cc(NC(=O)CSc2nnc(-c3cccc(Cl)c3)o2)no1	0	19	0	43	0	-1	.	.
COc1cccc(/C=c2\s/c(=C/C(=O)c3ccc(C)cc3)[nH]c2=O)c1OC	3	18	4	-2	1	-1	.	.
COc1ccc(Nc2sc(C(=O)c3ccc(Cl)cc3)c(N)c2C(=O)Nc2ccccc2OC)cc1	?	8	11	4	-17	2	.	.
CC(C)(C)c1ccc(OCCC(=O)Nc2cccc(S(=O)(=O)N3CCOCC3)c2)cc1	1	-1	1	8	44*	26	5	0%
Cc1oc(-c2ccccc2)nc1C(=O)OCC(=O)NC(=O)NCC(C)C	0	-2	0	2	49*	2	-4	-1%
Cc1ccc(-n2c(-c3ccco3)nc3c(cnn3-c3ccccc3Cl)c2=O)cc1	-1	.	0	-3	-8	.	.	.
Cn1c(=O)c(N)c2c3c(c(Br)ccc31)C(=O)c1ccccc1-2	27	.	60*	-20	-5	.	-5	18µM*
CCOc1ccc(C(=O)Nc2c3c(nn2-c2ccc(C)cc2)CS(=O)C3)cc1OCC (configuration not stated)	0	-5	0	-3	42*	-4	-2	0%
COc1ccc(C2Nc3ccccc3C(=O)N2c2cccc3ccccc23)cc1COc1c(C)cccc1C (configuration not stated)	-1	.	.	.	.	.	.	.
COc1ccc(NC2CCCN(C(=O)c3ccc(OC)o3)C2)cc1 (configuration not stated)	0	-25	0	-4	-5	?	.	.
COc1ccc(-n2ncc(C(=O)N3CCN(Cc4ccccc4)CC3)c2C2CCN(C(=O)OC(C)(C)C)CC2)cc1	1	.	0	8	9	.	.	.
COc1ccc(C(=O)Nc2ccc(S(=O)(=O)N3CCOCC3)cc2)cc1	1	.	.	-12	.	.	.	.
COCCOc1cc2ncnc(N3CCC(C(=O)O)CC3)c2cc1OCCOC	0	-7	-2	-14	43*	3	3	-1%
CCN(CC)c1ccc(/C=C2\CCC(/C=N/NC(=O)c3ccc(=O)n(C)c3)=C2N2CCOCC2)cc1	?	6	36*	12	11	11	9	?
COc1ccc(C(=O)Nc2cc3c4c(c2)CC(=O)N4CCC3)c(OC)c1	0	-5	0	1	-5	7	.	.
CC(=O)c1cc(NC(=O)c2ccc(C)cc2)c(=O)oc1/C=C/N(C)C	14	-9	29	-6	-1	?	4	21µM*
CCCN1CNc2c(c(=O)[nH]c(=S)n2CCc2c(C)cccc2C)C1	-1	.	.	.	.	.	.	.
COc1ccc2nc(-c3ccccn3)[nH]c2c1	1	1	0	23	46*	2	-3	2%
O=C(CNC(=O)c1ccccc1)OC(Cc1ccccc1)C(=O)Nc1cc(C(F)(F)F)ccc1Cl (configuration not stated)	.	.	-3	.	-7	.	.	.
SMILES	TRPML1 agonist	TRPV1 potentiator	TRHR agonist-1	TRPML1 blocker	TRHR enhancer-1	TRPV1 ag	TRHR enhancer-2	TRHR agonist-2
COC(=O)c1c(C)oc2ccc(NS(=O)(=O)c3cccs3)cc12	0	2	-1	13	53*	3	-8	3%
CCc1nc(SC)[nH]c(=O)c1C	0	0	-1	-5	43*	5	-1	0%
CNc1ccc(C=C2c3ccccc3-c3ccccc32)cc1	-1	.	.	.	.	.	.	.
COc1ccc(C(=O)N2CC(=O)Nc3ccc(C)cc3C2c2ccccc2)cc1OC (configuration not stated)	3	.	2	24	4	.	.	.
COc1ccc2nc(N3CCCC3)c(C#N)cc2c1	14	0	20	-8	-2	21	.	.
Cc1ccc(S(=O)(=O)N2CCN(c3nc(-c4cncs4)nc4ccccc34)CC2)cc1	-1	.	.	.	.	.	.	.
CC(C)(C)S(=O)(=O)c1cnc(N2CCCCC2)nc1N	0	-22	0	-1	-9	1	.	.
CCCC(=O)OCC(=O)c1[nH]c(C)c(C(C)=O)c1C	-1	29	0	-5	-4	6	.	.

Source: PubChem (National Center for Advancing Translational Sciences (NCATS))
